For 90 compounds, inhibition results are on record in PubChem BioAssay AID1209 (Sanford-Burnham Center for Chemical Genomics, 2008).

The structures appear in SMILES notation. Values joined by “and” are separate entries in the source; they are usually repeats but may differ in a detail not shown here. Equal values may be shown once. Among all 190,000 compounds or so, about 810 (0.43%) were called active. Rule as the data show it: active = inhibition above about 50%; inactive = the rest. The list comes from a sample in which actives are over-represented; it also holds similar structures and randomly drawn compounds.

Mannose-6-phosphate isomerase (Homo sapiens), sequence (P34949 whole entry, looked up): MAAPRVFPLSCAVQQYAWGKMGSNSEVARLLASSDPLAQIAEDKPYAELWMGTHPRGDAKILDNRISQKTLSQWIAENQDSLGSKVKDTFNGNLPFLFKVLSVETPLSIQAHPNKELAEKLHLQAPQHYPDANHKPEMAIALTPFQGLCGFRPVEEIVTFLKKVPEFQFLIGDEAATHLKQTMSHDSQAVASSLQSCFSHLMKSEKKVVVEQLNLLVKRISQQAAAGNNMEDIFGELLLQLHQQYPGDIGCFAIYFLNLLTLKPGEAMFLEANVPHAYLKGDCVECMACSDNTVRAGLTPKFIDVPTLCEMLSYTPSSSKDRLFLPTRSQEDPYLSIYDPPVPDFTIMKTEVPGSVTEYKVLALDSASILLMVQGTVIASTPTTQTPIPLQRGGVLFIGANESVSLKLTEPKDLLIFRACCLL

This assay concerns the target Mannose-6-phosphate isomerase (Homo sapiens) (UniProt P34949). The assay can be described thus: MPI enzyme activity inhibition – biochemical, fluorescence intensity, coupled assay, primary screen (AID 1209).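 Also: plate controls were DMSO vehicle for no effect and wells lacking substrate for full effect.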 The conditions noted are these: purified PMI enzyme, at 20 µM, hits give high values.
`CCOc1ccc(C2=Nn3c(nnc3-c3ccco3)SC2)cc1`: the inhibition (as a rule, the relative decrease from the control value, in per cent) is 8.1% (inactive). `COc1ccc(C(C)=O)c(OC(=O)c2ccc(OC)c(OC)c2)c1`: the inhibition is 17.5% (inactive). On to `CCN(CC)CCNC(=O)C1CCC(=O)N1CCc1ccccc1` (stereo not given), for which the inhibition is 4.7% (inactive).

Consider `Cc1ccccc1-c1cc(C(=O)Nc2sc(C)c(C)c2C(N)=O)c2ccccc2n1`, for which the inhibition is 19.7% (inactive). For `C=CCNC(=S)NNC(=O)c1ccc(=O)n(Cc2ccccc2)c1` the value was -1.4% (inactive); for `COc1ccc2c(c1)CC/C2=N\OC(=O)c1ccccc1C`, -5% (inactive). For `COc1cc(NC(=O)C(C)Oc2ccccc2)c(C(=O)O)cc1OC` (stereo not given) the value was 10.7% (inactive); for `CC1(C)Cc2nc3sc4c(=O)n(Cc5ccccc5)cnc4c3cc2CS1`, -8.6% (inactive); for `Cc1cc(N2CCOCC2)nc2ccc(NC(=S)N3CCN(c4ccccc4)CC3)cc12`, 22.5% (inactive). With `CCOc1cc(C2C(C(=O)O)c3cc(OCC)c(OCC)cc3C(=O)N2C)ccc1O` (stereo not given), the inhibition was 6% (inactive). For `COCC(C)NC(=O)/C=C/c1ccc(OC)cc1` (stereo not given), the inhibition is 9.4% (inactive). For the compound `Cc1ccc(NCc2ccc(O)c3ncccc23)cc1C`, the inhibition is 55.8% (active). Next, `CC(NC(=O)c1ccccc1F)c1nnc(SCC(=O)N2CCN(c3ccccc3)CC2)n1C` (stereo not given): -2.3% (inactive). With `NS(=O)(=O)c1ccc(NC(=S)NNC(=O)c2cccs2)cc1`, the inhibition was 63.3% (active). For `CCCC(=O)c1cc2c(cc1NC(=O)c1cccs1)OCCO2` the value was 6.8% (inactive); for `O=[N+]([O-])c1nn(-c2ccccc2)n(O)c1=NCCc1ccccc1`, -5.6% (inactive). For the compound `Oc1ccc2ccccc2c1C=NC1CCCCC1`, the inhibition was 79.8% (active). As for `CN=c1scc(-c2ccccc2F)n1/N=C/c1ccc[nH]1`, the inhibition is -16.2% (inactive).

Take `O=C(O)C1Sc2[nH]c(=O)sc2C2c3ccc(O)cc3OC(=O)C12` (stereo not given): the inhibition is 24.3% (inactive). On to `CN(C)c1ccc(/C=N/NC(=O)c2nonc2N)cc1[N+](=O)[O-]`, for which the inhibition was 12.7% (inactive). Next, `[N-]=[N+]=CC(=O)CNC(=O)[C@@H](Cc1ccccc1)N1C(=O)c2ccccc2C1=O`: -1.7% (inactive); `CCOC(=O)c1c(N)sn(-c2ccccc2)c1=S`: 14.9% (inactive). Turning to `CC[n+]1c(C)sc2cc(OC)ccc21`, the inhibition was 73.9% (active). Next, `CCOC(=O)c1c(NC(=O)CCl)sc(C(=O)N(CC)CC)c1C`: -11.1% (inactive); `CCCn1nnnc1NCc1ccc(F)cc1`: -4.6% (inactive). On to `O=C(N/C(=C\c1cccc([N+](=O)[O-])c1)C(=O)N1CCOCC1)c1ccc([N+](=O)[O-])cc1`, for which the inhibition was 12.3% (inactive). Next, `CCc1c(C)sc(NC(=O)Cn2nc(C(F)(F)F)c3c2CCCC3)c1C#N`: 15.3% (inactive). For `CCC(C)C1=CC(=Nc2c(C)n(C)n(-c3ccccc3)c2=O)C=C(C(C)CC)C1=O` (stereo not given) the value was 52.2% (active). As to `CC(C)(C)C(=O)CSc1nnc(Nc2ccccc2)s1`, the inhibition was 39.6% (inactive). Next, `CC(C)CN(CC(C)C)S(=O)(=O)N1CCC(C(=O)NCc2cccnc2)CC1`: 55.2% (active); `O=C(Cc1cnn(-c2ccccc2)c1)c1ccc(O)c(O)c1O`: 70.8% (active); `Cc1nn(Cc2cccc(C(=O)NC3CCCCC3)c2)c(C)c1Cl`: 7.3% (inactive).

Consider `O=C(CN1CCN(c2ccccc2)CC1)Nc1ccc(-n2cnnn2)cc1`, for which the inhibition is 108% (active). Next, `COc1ccc(C(=O)Nc2nc3c(s2)Cc2cc(OC)ccc2-3)cc1`: -2.4% (inactive).

`CCOC(=O)C1=C(C)N(C)C(=O)NC1c1c(C)nn(-c2ccc(C)cc2)c1Cl` (stereo not given): the inhibition is -6.5% (inactive). For `Oc1ccc(-c2cn3c(n2)SCC3)cc1O` the value was 59.5% (active); for `Cc1cccc(S(=O)(=O)Nc2cccc3c2C(=O)c2ccccc2-3)c1`, 10.6% (inactive); for `COc1ccc(CNC(=O)c2cccc3c2C(=O)N(Cc2cccnc2)C3)cc1`, 4.4% (inactive).

For the compound `COc1cc2c(C#N)c(N3CCOCC3)nc(N)c2c(N)n1`, the inhibition is 28.9% (inactive).

For `O=c1c2ccccc2nc2c3ccccc3c(NCc3cccnc3)nn12`, the inhibition is 6.3% (inactive). Consider `COc1ccc(-c2ccc(C(=O)O)o2)c([N+](=O)[O-])c1`, for which the inhibition was 73.7% (active). For `O=C(NC1CCCC1)c1ccc(CS(=O)(=O)c2ccc(Br)cc2)o1` the value was -7% (inactive).

Turning to `Cc1ccc(C(=O)c2c(C)oc3c2C(=O)C(=O)c2ccccc2-3)cc1`, the inhibition is 73.3% (active). For `Clc1cccc(Cl)c1CNc1ccc(N2CCCC2)cc1` the value was 87.2% (active). On to `O=C(CSc1nc2ccccc2c(=O)[nH]1)c1ccc(O)cc1O`, for which the inhibition is -5.9% (inactive). For `Nc1ccc(N2CCCCCC2)cc1` the value was -3.3% (inactive); for `CC(=O)Nc1nc(SCCCc2ccccc2)n[nH]1`, -3.1% (inactive). `COc1ccc(NC(=O)Nc2ccc3nccnc3c2)cc1`: the inhibition was -6.9% (inactive). Next, `CCOC(=O)c1c(NC(=O)Nc2cccc(Cl)c2)sc(C)c1C`: -4.2% (inactive); `O=C(Nc1cc(S(=O)(=O)N2CCOCC2)ccc1N1CCCC1)c1ccc2c(c1)S(=O)(=O)c1ccccc1C2=O`: 61% (active); `O=C(O)c1cccnc1SC1CC(=O)N(CCc2ccccc2)C1=O` (stereo not given): 3.4% (inactive).

As to `Cc1nn(C)cc1C(=O)Nc1cc(Oc2ccc(Cl)cc2)cc([N+](=O)[O-])c1`, the inhibition was -2.9% (inactive).

As for `CCOC(=O)CC(NC(=O)Cc1ccccc1)c1ccccc1Cl` (stereo not given), the inhibition was 13.1% (inactive). `O=C(CCN1CCOCC1)c1ccccc1`: the inhibition was -1.6% (inactive). With `Cc1c(OCC(F)(F)F)ccnc1CS(=O)c1nc2ccccc2[nH]1` (stereo not given), the inhibition was 30.6% (inactive) and 46.2% (inactive). For `CCOC(=O)c1ccccc1Nc1cc(C)nc2nc(C)nn12` the value was 5.5% (inactive); for `C[N+](C)(C)CCCNC(=O)c1ccc(/C=N/O)nc1`, 83.5% (active); for `Cc1ccc(Nc2nnns2)cc1C`, 47.5% (inactive). For `COCc1c(C#N)c(NCCc2ccccc2)nc(C)c1[N+](=O)[O-]`, the inhibition was 11.3% (inactive).

As to `O=c1/c(=C/c2ccccn2)sc2nc3ccccc3n12`, the inhibition is -21.7% (inactive).

For the compound `COc1ccc2[nH]cc(CCn3ccc(=O)c(C)c3C)c2c1`, the inhibition was 0.3% (inactive). For `COc1ccc(-c2nn[nH]n2)cc1OC` the value was -5% (inactive); for `O=[N+]([O-])c1c(NCCO)cc(N2CCCCC2)c2nonc12`, 57.8% (active). For `COc1ccc(Cc2nnc(NC(=O)c3c(-c4ccccc4)noc3C)s2)cc1` the value was 12.3% (inactive); for `Cc1cc(Cl)ccc1N=C1N=C(N)c2ccccc21`, 9.1% (inactive); for `Cc1nnc(SCC(=O)N2CC(=O)Nc3ccccc32)n1C`, -5.6% (inactive). For `COc1ccc(S(=O)(=O)N2CCCC(C(=O)NCc3ccccn3)C2)cc1` (stereo not given) the value was 14% (inactive); for `O=[N+]([O-])c1cccc(-c2cn(-c3ccccc3)c(=S)[nH]2)c1`, -9.5% (inactive). As to `COc1ccc(Cn2c(-c3ccc(Br)cc3)c[n+]3ccccc23)cc1`, the inhibition was -1.6% (inactive). For `CCN(CC)c1ccc(/C=N/NC(=O)Cc2cccs2)cc1` the value was 15.6% (inactive); for `COc1cccc(-c2ccc(SCC(=O)NCCc3ccccc3)nn2)c1`, 1.9% (inactive). Take `COc1ccc(N2C(=O)CCC(C(=O)NCCN3CCOCC3)C2c2ccc(OC)c(OC)c2)cc1` (stereo not given): the inhibition was 17.2% (inactive). Next, `Cc1ccc(CNC(=O)c2cncc(Br)c2)cc1`: 10.4% (inactive). On to `CCOCC(=O)Nc1nc2ccc(C)cc2s1`, for which the inhibition is 110% (active). For `Cc1nccn1CC(=O)N/N=C/c1ccc(O)c(O)c1` the value was 64.4% (active); for `CCOC(=O)Cc1csc(NC(=O)c2c(-c3ccccc3)noc2C)n1`, 2.9% (inactive); for `CN(C)S(=O)(=O)c1cccc(-c2cn3ccccc3n2)c1`, -3.5% (inactive). Next, `COc1ccc(S(=O)(=O)/N=C2/C=CC(=O)C(C)=C2C)cc1`: 14.5% (inactive); `Cc1ccc2nc(C)c(C(=O)N/N=C/c3ccc(C(=O)O)cc3)cc2c1`: 13.8% (inactive); `O=C(COc1ccccc1[N+](=O)[O-])N/N=C/c1ccc(O)c([N+](=O)[O-])c1`: -10.2% (inactive). Next, `COc1cccc(NC(=O)C2CC(=O)N=C(N)S2)c1` (stereo not given): 15.2% (inactive); `CCN1CCCC1CNC(=O)CSc1cc(=O)n(C)c2cc(Cl)ccc12` (stereo not given): -0.3% (inactive). Turning to `CCOC(=O)NC(=O)COC(=O)CNC(=O)c1cccc(OC)c1`, the inhibition is -0.3% (inactive). Next, `COc1cc(CC(=O)OCC(=O)Nc2cc([N+](=O)[O-])ccc2F)cc(OC)c1OC`: 2.7% (inactive). Turning to `O=C(OC(C(=O)NCc1ccco1)C(OC(=O)c1ccccc1)C(=O)NCc1ccco1)c1ccccc1` (stereo not given), the inhibition was -6.4% (inactive).

Take `Cc1oc2c(c1C(=O)N1CCC(C)CC1)C(=O)c1ccccc1C2=O`: the inhibition is 1.3% (inactive). Take `O=C(NCc1ccccc1)C(c1cccs1)N(C(=O)c1csnn1)C1CC1` (stereo not given): the inhibition is 4.8% (inactive).

On to `Cn1c(N)c(C(=O)NCc2ccccc2)sc1=S`, for which the inhibition is 12.3% (inactive). For `CCN=c1scc(-c2ccco2)n1/N=C/c1ccc(OC)c(O)c1` the value was -0.4% (inactive). Next, `Cc1csc(NC(=O)C2CCCN(S(=O)(=O)c3ccc4c(c3)oc(=O)n4C)C2)n1` (stereo not given): 13.4% (inactive).
